# Values joined by “and” are separate entries in the source; they are usually repeats but may differ in a detail not shown here. Identical values can stand only once. Out of some 38,000 compounds screened, about 1,200 (3.2%) showed an effect of 50% or more. The median lay at about -58%. This is one part of a sample in which strong results are shown more often than they occur.
# Tested on: Plasmodium falciparum
# Assay: Calibr Malaria Delayed Death Assay SOP
# Format: functional, organism-based
# Parameters: scale not given: in the data most compounds retested in dose-response had high values
# Settings: concentration 4.99e-06 (unit not given; other assays of the set use mol/L)
Structure (SMILES),Percent Effect [%],Percent Effect (4.99 µM)
CCNC(=O)Cc1ccc(-c2cccc3c2CCNC3)cc1,-6.885,
Cc1cccc(CN2CCOCC3(CCN(C4CCOCC4)C3)C2)n1.O=C(O)C(F)(F)F.O=C(O)C(F)(F)F.O=C(O)C(F)(F)F (stereo not drawn),40.9,
Cc1c(-c2cc(C(F)(F)F)nc(N3CCC(N)CC3)n2)cnn1C,19.65,
CN(Cc1ccccc1C(F)(F)F)C(C(N)=O)c1ccccc1 (stereo not drawn),-32.88,
COCCNC(=O)Cn1cc(NC(=O)c2cccc(Cl)c2Cl)cn1,-59.07,
CCC(O)CN1CCN(C(=O)c2cccc3c2OCC(=O)N3)CC1 (stereo not drawn),-136.7,
CN1CCN(CC(NCc2ccc(F)cc2)c2ccccc2)CC1 (stereo not drawn),-91.46,
CCc1nc(CN2CCCC2C(=O)NC2CC2)cs1 (stereo not drawn),-16.64,
Cn1ccnc1SCCNC1CCN(c2ncccn2)CC1,-15.99,
Cc1cccnc1CNC(=O)N(CCCO)C1CCc2ccccc21 (stereo not drawn),-23.18,
CN(C)CCCNCC1CCOC(C)(C)C1 (stereo not drawn),16.23,
Cc1noc(Cl)c1CCC(=O)N1CCN(CC(C)(C)O)CC1,-36.25,
CC(C)C(=O)NC1CCN(c2cccc(OC(F)(F)F)c2)C1=O (stereo not drawn),-46.04,
Cc1cc(CN2CCOC(CNc3cccnn3)C2)no1 (stereo not drawn),-113,
CC(O)CN1CCC(CNCc2cn(-c3ccccc3)nn2)CC1 (stereo not drawn),-67.96,
CN(C)CCNC(=O)c1cc2c(s1)CCN2S(C)(=O)=O,-66.69,
O=C1CN(C(=O)c2ccc(F)cc2)CC(O)CN1Cc1cccs1 (stereo not drawn),88.73,
COCCN(Cc1nc2c(cnn2C)c(=O)[nH]1)C(C)c1ccccc1 (stereo not drawn),-89.75,
O=C(NCCOc1ccc(Cl)cn1)Nc1nccs1,-1.653,
Cc1nc(CN2CCCC(NCCc3ccccc3Cl)C2)no1 (stereo not drawn),81.78,
N#CCCN(Cc1ccccn1)C(=O)c1cccc(CN2CCCC2)c1,-57.26,
COc1ccc(N2CCN(Cc3noc(CC(C)C)n3)C(C)C2=O)cc1 (stereo not drawn),-89.75,
Cn1cccc1C(=O)N1Cc2c(CN3CCCCC3)nn(C)c2C1,-1.788,
Cc1noc(C)c1CN1C(=O)[C@H]2CC[C@@H]1CN(Cc1cccc(O)c1)C2,-156.5,
Cc1ccc(-c2ccc(=O)n(CC(=O)Nc3nccs3)n2)cc1,-17.67,

Structure (SMILES),Percent Effect [%],Percent Effect (4.99 µM)
O=C(Nc1nccs1)C1CCCN1Cc1ccccn1 (stereo not drawn),93.51,
c1ccc(CCCn2ccnc2-c2cn(C3CCNCC3)nn2)nc1,,-23.72% and -17.15%
Cc1noc(C)c1CN1CCO[C@H]2CN(Cc3cccc(F)c3)C[C@H]21.O=C(O)C(F)(F)F.O=C(O)C(F)(F)F,-38.58,
CCCn1ncc(CN2CCCCC2CCCOC)c1C (stereo not drawn),-4.874,
COCCNC(=O)N1CCSC2(CCCCC2)C1,-161,
O=C1COc2cc(C(=O)NS(=O)(=O)c3ccc(F)cc3)ccc2N1,-21.19,
CC(C)N1CCC2(CC1)C(=O)N(c1cccnc1)c1c(F)cccc12.Cl,48.28,
CS(=O)(=O)NC1CCCN(Cc2ccc(OCc3ccccn3)cc2)C1 (stereo not drawn),-34.46,
Cc1cccc(S(=O)(=O)N2Cc3nccn3CC(CN(C)C)C2)c1 (stereo not drawn),1.767,
CCCN(C(=O)CN1CCn2c(nnc2C2CC2)C1)C1=CCCCC1,-109.1,
Cc1nc(CN2CCCC2Cn2cccn2)nc2ccccc12 (stereo not drawn),55.28,
CCN1CC2(CCC1=O)CCN(Cc1cscn1)CC2,-71.85,
CC(C)N1CCC2(CC1)CC(NCc1ccccn1)c1ccccc1O2.O=C(O)C(F)(F)F.O=C(O)C(F)(F)F.O=C(O)C(F)(F)F (stereo not drawn),70.65,
CCN(CC)C(=O)c1ccc(-n2ncc(C#N)c2N)cc1,-24.17,
O=C1N(Cc2cccc(F)c2F)CCCC1(O)CNC1CCCC1 (stereo not drawn),59.35,
O=C(C1=COCCO1)N1CC(Oc2nc3c(Cl)cccc3s2)C1,-117.3,
Cn1cc(CN2C[C@@H]3CCC[C@@H](OCc4cccnc4)[C@@H]3C2)cn1,-83.15,
Cc1cn2c(n1)C(CNCC1=Cc3ccccc3OC1)CCC2 (stereo not drawn),78.44,
Cc1cccc(-c2nc(N)nc3c2CN(C(=O)C2CCCC2)C3C)c1 (stereo not drawn),35.57,
Cn1cc(C2=CCN(CCCC(=O)Nc3ccc(C#N)cc3)CC2)cn1,-71.5,
CC(C)c1n[nH]c(C(=O)Nc2cc[nH]n2)c1Br,-216.8,
CN(C)C(=O)CN1CCOCC2(C1)CN(c1ncc(F)cn1)CCO2.O=C(O)C(F)(F)F (stereo not drawn),-15.1,
COc1cccc(CN(C)Cc2cc(C#N)ccc2F)c1OC,-37.67,
Cc1nccn1Cc1nnc(C2CCCN(Cc3ccncc3)C2)n1C (stereo not drawn),-18.97,
Cn1cc(CN2CCCC(CCc3ccccc3C(F)(F)F)C2)cn1 (stereo not drawn),87.33,

Structure (SMILES),Percent Effect [%],Percent Effect (4.99 µM)
CCN(CC)CCNC(=O)c1cnc(-c2ccccc2)nc1,-36.61,
CC(=O)Nc1nc(C(=O)NCc2ccc(OC(C)C)nc2)cs1,-75.22,
Cc1nc2c(c(NC3CC3)n1)CCN(C(=O)CCc1cccnc1)CC2,-33.43,
CSCCC(=O)NCc1cc2n(n1)CCCN(C1CCCCC1)C2,-96.84,
CCn1cnnc1C1CCN(C(=O)c2cc(C)c(C)s2)CC1,-85.96,
CN1CCO[C@@H]2CN(S(=O)(=O)c3ccc(F)cc3)CC[C@@H]2C1.O=C(O)C(F)(F)F,61.54,
CCN(C)C[C@@H]1CN(S(=O)(=O)c2cccc(Cl)c2)C[C@@H]1CO,74.38,
CC(C)(C)[S+]([O-])CCNC(=O)c1ccc(Cl)c2cccnc12 (stereo not drawn),-47.19,
CC(C)(C(=O)NCCC(=O)O)c1cccc(Br)c1,-14.62,
Cc1nn(C)c(C)c1CCC(=O)N1CCc2sccc2C1,-11.91,
O=C(NCc1ccco1)[C@@H]1CC[C@@H]2[C@@H](CCN2CC2CC2)O1.O=C(O)C(F)(F)F,7.283,
Cc1cccc(OC2CCN(Cc3ncc[nH]3)CC2)c1,7.466,
Cc1nc(CN2CCCC2c2ccsc2)nc2ccccc12 (stereo not drawn),24.09,
O=C(Cc1cccc2ccccc12)N1CCC(Nc2cccnn2)CC1,-77.23,
c1ccc(-n2nnnc2NCc2ccc3c(c2)OCO3)cc1,-79.7,
Cc1nnc(CN2CCN(Cc3nccn3C)CC2)n1C,-20.51,
Cc1ccc(CN2CCCn3c(nc(Cn4ccnc4)cc3=O)C2)s1,-9.733,
CCC(Nc1nc(C)nc2onc(C)c12)c1cccs1 (stereo not drawn),19.14,
Cn1ccc(CN2CCC(c3ccccc3)CC2)cc1=O,20.97,
CN1C(Cn2cccn2)C[C@@H]2CN(Cc3cnn(C)c3)CC[C@@H]21 (stereo partly drawn),-48.63,
Cc1c(C)n(Cc2ccccn2)c2nc3c(c(N)c12)CCCCCC3,58.63,
NC(=O)NCCC(=O)NCc1cccnc1N1CCc2ccccc2C1,-76.53,
CC(Cn1cccn1)NCc1nc(-c2cccs2)no1 (stereo not drawn),-237.8,
Cc1ccsc1C(Cc1ccccc1)NC(=O)CNC(=O)C1CC1 (stereo not drawn),68.17,
Cc1cc2n(n1)CC(CNC1CCN(CCc3ccccc3)CC1)CN2 (stereo not drawn),67.68,

Structure (SMILES),Percent Effect [%],Percent Effect (4.99 µM)
CC(O)CN1CCN(Cc2cccc(C(=O)N(C)C)c2)CC1 (stereo not drawn),-48.6,
CCN(CC)CC1CN(Cc2nccs2)Cc2nccn2C1.O=C(O)C(F)(F)F.O=C(O)C(F)(F)F (stereo not drawn),18.43,
CCc1cnc(N)nc1NC(C)c1ccc(C)c(C)c1 (stereo not drawn),72.97,
Cc1ccc(CNC(=O)C2CCNC(=O)C2)c(OCCC(C)C)c1 (stereo not drawn),-137.1,
CC1(C)CC(=O)c2cnc3nc(N4CCCCC4)nc(O)c3c2C1,-100.7,
CC(C)NC(=O)N1CCCC2(CC(C(=O)Nc3ccccc3)=NO2)C1 (stereo not drawn),-67.17,
O=C(N1CCc2ccccc2CC1)C1(O)Cc2ccccc2C1,56.27,
O=C(CCc1ccco1)N1CCC(Oc2ccccc2)(C(=O)O)CC1,-48.84,
Cc1cccc(CNCC2COC3(CCCCC3)O2)c1C (stereo not drawn),-23.41,
N#Cc1ccc(C2CC(=O)Nc3c2cnn3C2CCCC2)cc1 (stereo not drawn),52.33,
O=C(NCc1cc(=O)n2c(n1)CN(CC1CC1)CCC2)c1ccsc1.O=C(O)C(F)(F)F,-77.99,
CC(O)(CN1CCC2(CC1)OCCO2)c1cccc(C(F)(F)F)c1 (stereo not drawn),-10.61,
O=C(NCC1CC1)[C@@H]1CC[C@@H]2[C@@H](CCN2Cc2ccc(F)c(F)c2)O1.O=C(O)C(F)(F)F,-53.52,
O=C(c1cc(Cl)c2c(c1)OCO2)N1CCN(c2cnccn2)CC1,-89.48,
O=C(O)Cn1nc(C2CC2)c2c(-c3cccs3)ccnc21,-11.75,
CCn1ncnc1CN1CCc2[nH]cnc2C1Cc1ccccc1 (stereo not drawn),-69.64,
CCC1CCCCN1Cc1ncc(C(C)(C)C)o1 (stereo not drawn),70.27,
Cc1cc(N2CCC(N(C)C(=O)c3ccccc3)CC2)nc(C)n1,16.92,
Cc1nc(-c2nnc[nH]2)sc1C(=O)N1CCCC1c1cccs1 (stereo not drawn),-86.12,
O=C1NCC2(CCCN(Cc3ccccc3OCCO)C2)O1 (stereo not drawn),-55.51,
Fc1ccc(CC2CCN(Cc3cscn3)CC2)cc1,50.2,
Cc1n[nH]c(C)c1-c1cc(-c2cc[nH]c2)nc(N)c1C#N,-97.75,
CC(=O)NC[C@@H]1C=C(C)[C@H](CC(=O)NCCN(C)C)C[C@H]1C(C)C,-26.76,

# Reference: ChEMBL document CHEMBL3988442, “University of Dundee, Small-Polar-MMV Screening Library” (2021)
